Measurements published in PubChem BioAssay AID651661 (Broad Institute, 2012).
In all, about 350,000 compounds went through this assay and about 2,300 (0.66%) were called active.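 How the source made its calls: active means mean inhibition of at least 50% after viability correction, with every replicate also passing that limit; inconclusive means mean reaches 50% but only one of two replicates passes; inactive means the rest.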 The sample as a whole holds a higher share of actives than the screen did.

Assay: blockers of EWS/Fli transcriptional output – A673 cells, NR0B1 luciferase, luminescence, MLPCN library, primary screen (AID 651661);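 further: firefly luciferase signal divided by Alamar Blue viability fluorescence both relative to DMSO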
Settings: A673 NR0B1-luciferase reporter, viability-normalised; at 12.6 µM; hits give high values

| Compound | inhibition |
| --- | --- |
| CCOc1ccccc1N1CCN(C(=O)c2ccc3[nH]c(C)c(C)c3c2)CC1 | 55.9% (active) |
| Cc1ccc2nc(-c3ccncc3)cc(C(=O)Nc3ccc(OC(F)F)cc3)c2c1 | 54% (active) |
| C[C@@H]1CN([C@@H](C)CO)C(=O)c2cc(NS(=O)(=O)c3cn(C)cn3)ccc2O[C@@H](C)CCCCO[C@@H]1CN(C)Cc1ccncc1 | 4.01% (inactive) |
| COCC(=O)Nc1ccc2c(c1)OC[C@@H](C)N(CCc1ccccc1)C[C@H](C)[C@@H](OC)CN(C)C2=O | 53.4% (active) |
| C[C@@H]1CCCCO[C@H](CN(C)CC2CCCCC2)[C@H](C)CN([C@H](C)CO)C(=O)c2cc(NC(=O)Nc3ccc(F)cc3)ccc2O1 | -1.9% (inactive) |
| C[C@H](CO)N1C[C@H](C)[C@H](CN(C)CC2CCCCC2)OCCCC[C@H](C)Oc2ccc(NS(=O)(=O)c3ccc(F)cc3)cc2C1=O | -7.04% (inactive) |
| COc1ccc(CN(C)C[C@@H]2OCCCC[C@H](C)Oc3ccc(NC(=O)c4ccccc4)cc3C(=O)N([C@H](C)CO)C[C@H]2C)cc1 | 4.63% (inactive) |
| CC=Cc1ccc2n(c1=O)C[C@@H]1[C@@H](CO)[C@H](C(=O)N(C)C)N(CC3CCOCC3)[C@H]21 (mixture of isomers) | -1.84% (inactive) |
| COc1ccc(/C=C2/SC(=O)N(CCCCCC(=O)Nc3ccccc3C(=O)O)C2=S)cc1 | 55.1% (active) |
| CC(C)Cn1c(N)c(C(=O)COC(=O)CN2C(=O)C3CC=CCC3C2=O)c(=O)n(C)c1=O (stereo unspecified) | 10.8% (inactive) |
| C[C@@H]1CCCCO[C@@H](CN(C)C(=O)Nc2ccc3c(c2)OCO3)[C@H](C)CN([C@H](C)CO)C(=O)c2cc(NC(=O)CCCN(C)C)ccc2O1 | -6.47% (inactive) |
| CO[C@H]1CN(C)C(=O)c2ccc(NC(C)=O)cc2OC[C@H](C)N(C(=O)Cc2ccccn2)C[C@@H]1C | -1.41% (inactive) |
| CCOc1ccccc1N1CCN(C(=O)COc2ccc3c(C)cc(=O)oc3c2)CC1 | 6.43% (inactive) |
| COC(=O)C[C@H]1C=C[C@H](NC(=O)Nc2ccc(C(F)(F)F)cc2)[C@@H](CO)O1 | -13.7% (inactive) |
| COc1ccccc1-n1c(CNC(=O)c2ccccc2)nnc1SCC(=O)Nc1nnc(C)s1 | 4.12% (inactive) |
| CCOCCC(=O)Nc1ccc2c(c1)c(=O)n(C)n2-c1ccc2ccccc2c1 | 56.3% (active) |
| COCC#Cc1ccc([C@@H]2[C@H](CO)N3C(=O)CN(C(=O)C4CCC4)C[C@@H]23)cc1 | -1.21% (inactive) |
| CC(C)NC(=O)N(C)C[C@@H]1Oc2ncc(C#Cc3ccncc3)cc2C(=O)N([C@@H](C)CO)C[C@@H]1C | -7.78% (inactive) |
| O=C(OC12CC3CC(CC(C3)C1)C2)c1ccc(NCc2cc(O)ccc2O)cc1 | 30.8% (inactive) |
| CCn1c(SCC(=O)Nc2ccc3c(c2)OCCO3)nnc1-c1ccncc1 | 4.78% (inactive) |
| O=C(CCc1ccccc1Cl)Nc1ccc(S(=O)(=O)Nc2nccs2)cc1 | 8.82% (inactive) |
